Hits are enriched below; roughly 1.8% of the tested compounds scored in any of these assays.
Cardio protect: protects H9c2 cardiomyocytes from peroxide injury | H2O2 injury protection, ATPLite, 2 h | protection from H2O2 cell death, % at 20 µM | AID 588492 | 360,000 compounds, 0.63% hits;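 active = compounds giving at least 50% protection of heart cells from peroxide-induced death in the single-dose screen, raw or plate-pattern-corrected value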
GRK2 aptamer HTS: human GRK2 inhibition via aptamer displacement; P25098; bead flow cytometry, FAM-aptamer displacement from GRK2; inhibition of aptamer binding, % at 10 µM; 330,000 compounds, 0.59% hits; AID 488847;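 active = inhibition of aptamer binding above 40%, roughly 3 SD of noise, on plates passing a quality check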;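 also: median bead fluorescence of bound FAM aptamer so fluorescent compounds give negative values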
Target sequence (P25098 whole entry, looked up): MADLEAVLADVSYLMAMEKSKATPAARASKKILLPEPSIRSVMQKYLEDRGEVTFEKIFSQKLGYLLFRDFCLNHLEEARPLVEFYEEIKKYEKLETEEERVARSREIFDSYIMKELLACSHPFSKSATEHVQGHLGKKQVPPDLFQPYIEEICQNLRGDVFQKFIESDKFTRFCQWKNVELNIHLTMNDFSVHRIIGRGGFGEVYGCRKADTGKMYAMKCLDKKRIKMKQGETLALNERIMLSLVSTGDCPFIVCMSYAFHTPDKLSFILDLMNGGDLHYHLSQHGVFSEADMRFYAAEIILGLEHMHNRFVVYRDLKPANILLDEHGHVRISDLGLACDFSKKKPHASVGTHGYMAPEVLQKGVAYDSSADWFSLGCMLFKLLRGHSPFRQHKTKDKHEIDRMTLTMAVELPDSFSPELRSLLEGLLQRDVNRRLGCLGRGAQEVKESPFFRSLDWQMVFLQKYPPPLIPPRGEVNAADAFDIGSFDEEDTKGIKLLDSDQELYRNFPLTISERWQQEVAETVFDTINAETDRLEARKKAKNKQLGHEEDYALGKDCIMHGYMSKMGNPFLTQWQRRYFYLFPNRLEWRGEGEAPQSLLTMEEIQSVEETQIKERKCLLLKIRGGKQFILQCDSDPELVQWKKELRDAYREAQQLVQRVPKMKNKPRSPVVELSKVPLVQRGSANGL
Neddyl block: blocks human cullin neddylation | TR-FRET cullin neddylation, biochemical | inhibition, % at 25 µM | 360,000 compounds, 0.58% hits | AID 651699; in the data active = inhibition above about 36%
HDAC3 inhib: inhibitors of human histone deacetylase 3; 320,000 compounds, 0.15% hits; recombinant HDAC3, fluorogenic peptide/trypsin coupled, fluorescence; O15379; inhibition, % at 8.3 µM; in the data active = inhibition above about 26%, passing the limit was not always enough
GRK2 CP1: human GRK2 inhibition confirmation, cherry pick 1 | shares compounds with GRK2 aptamer HTS | bead-bound GRK2, FAM-aptamer displacement, flow cytometry | aptamer displacement, % at 10 µM | 2,000 compounds, 4% hits | AID 504451;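 active = aptamer displacement above 40%, near three times the noise of non-fluorescent compounds, on plates passing quality checks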;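 also: negative values mostly reflect intrinsic compound fluorescence rather than true enhancement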
FAM quench CP1: aptamer fluorescence quenching in GRK2 counter-screen; 2,000 tested, under 10 active; AID 504580; shares compounds with GRK2 aptamer HTS; Carboxyfluorescein RNA aptamer on beads, flow cytometry quenching; active compounds read low; fluorescence response (% of DMSO), % at 10 µM;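 active = compounds that quench the bead-bound fluorescent RNA probe, cutting fluorescence to under half of the solvent control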;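 also: counterscreen run without GRK2 so only probe quenching by compound is measured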
GRK2 confirm 2: human GRK2 inhibition confirmation, cherry pick 2 | shares compounds with GRK2 aptamer HTS | bead-bound GRK2, FAM-aptamer displacement, flow cytometry | inhibition of aptamer binding, % at 10 µM | AID 504782 | 360 tested, under 10 active;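 active = inhibition of aptamer binding above 40%, about triple the noise seen with nonglowing compounds, on plates passing quality control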;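 also: negative values mostly come from compounds that fluoresce themselves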
FAM quench SP: aptamer fluorescence quenching in GRK2 counter-screen; shares compounds with GRK2 aptamer HTS; carboxyfluorescein RNA aptamer beads, flow cytometry quenching; active compounds read low; fluorescence response vs DMSO, % at 10 µM; 360 tested, under 10 active;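 active = response vs DMSO under 50%, meaning signal dropped by over half, treated as fluorescence quencher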;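 also: labelled aptamer on streptavidin beads without GRK2 as a quench counter-screen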
Of the large screens only hits and unclear results are named; the others gave an inactive call (follow-up assays come after a bar, where shown).

CCOC(=O)c1c(C)[nH]c(C(=O)CC(=O)OC)c1C	none
COC(=O)c1[nH]c2c(c1C)C(=O)CCC2	none | GRK2 CP1 inactive | FAM quench CP1 inactive
C=CCn1c(COc2ccccc2)nnc1SCC(=O)N/N=C/c1ccc(C)cc1	none
CN(C)CCNc1c2c(nc3ccccc13)CCC2	none | GRK2 confirm 2 inactive | FAM quench SP inactive
O=C(Nc1cccnc1)c1c(O)c2cccc3c2n(c1=O)CC3	GRK2 aptamer HTS 65.0 | GRK2 CP1 inactive | FAM quench CP1 inactive
O=S(=O)(c1cccc(Br)c1)N1CCN(c2ccnc3cc(Cl)ccc23)CC1	none
Cc1csc(NC(=O)C2CC(=O)N(c3ccc4c(c3)OCCO4)C2)n1 (stereo unspecified)	none
COc1ccc(CCN2CCCn3c2nc2c3c(=O)n(CC(C)C)c(=O)n2C)cc1OC	GRK2 aptamer HTS 54.0 | GRK2 CP1 inactive | FAM quench CP1 inactive
CCNc1nc(NCC)n2c(SCC(=O)Nc3ccc(Br)cc3F)nnc2n1	none
Cc1cccc(-n2ccnc2SCC(=O)c2c(N)n(C3CC3)c(=O)[nH]c2=O)c1C	none
CCN(CC)C(=O)Cn1cc(S(=O)(=O)CC(=O)Nc2cc(OC)ccc2OC)c2ccccc21	GRK2 aptamer HTS 71 | GRK2 confirm 2 inactive | FAM quench SP inactive
CC(C)C(=O)N1CCC1(C)C(=O)NCc1cc(Cl)ccc1F (stereo unspecified)	none (no result: GRK2 aptamer HTS, HDAC3 inhib)
CN(C)c1ccc(CNC(=O)CCS(=O)(=O)c2ccc3c(c2)n(C)c(=O)c(=O)n3C)cc1	GRK2 aptamer HTS 60.0 | GRK2 CP1 inactive | FAM quench CP1 inactive | GRK2 confirm 2 inactive | FAM quench SP inactive
Cc1cccc(C(=O)N2CCN(c3ccccn3)CC2)c1	GRK2 aptamer HTS 75 | GRK2 CP1 inactive | FAM quench CP1 inactive
Nc1nc(=S)c2ncn([C@@H]3O[C@H](CO)[C@@H](O)[C@H]3O)c2[nH]1	none
O=C1[C@@H]2Cc3c([nH]c4ccccc34)C(c3cccc(Br)c3)N2C(=O)CN1C1CCN(Cc2ccccc2)CC1 (stereo partly specified)	none | GRK2 CP1 inactive | FAM quench CP1 inactive
CCOC(=O)C1=C(C)NC(=S)NC1c1ccc(-c2ccc(Cl)cc2)o1 (stereo unspecified)	none
O=C(NCc1ccco1)c1c2c(nc3ccccc13)CCC2	none | GRK2 confirm 2 inactive | FAM quench SP inactive
O=c1[nH]c(=O)n2ncnc2[nH]1	none (no result: GRK2 aptamer HTS, HDAC3 inhib)
COC(=O)c1ccc(CS(=O)(=O)c2ccccc2C)o1	none | GRK2 confirm 2 inactive | FAM quench SP inactive
COc1ccc(-c2ccc3c(N)c(C(=O)c4ccc(OC)c(OC)c4)sc3n2)cc1	none
CC1(C)CC2CC(C)(CN2C(=O)COC(=O)c2cccnc2Cl)C1 (stereo unspecified)	none
CCC(CC)C(=O)Nc1ccc(C(=O)c2ccccc2)cc1	GRK2 aptamer HTS 61 | GRK2 confirm 2 inactive | FAM quench SP inactive
COC(=O)c1sccc1NC(=O)C1CC1	none
COc1ccc(C(=O)Nc2cccc(C(=O)N/N=C/c3ccc(OC)cc3OC)c2)cc1	none
O=C(COc1ccc(Cl)cc1Cl)NCCC1=CCCCC1	none
N#CC(c1ccccc1O)N1N=C(c2ccccc2)CC1c1ccccc1 (stereo unspecified)	GRK2 aptamer HTS 46.0 | GRK2 CP1 inactive | FAM quench CP1 39.1
CCC(=O)Nc1nnc(-c2ccccn2)o1	none
COc1cc(SSc2cc(OC)cc([N+](=O)[O-])c2N)c(N)c([N+](=O)[O-])c1	GRK2 aptamer HTS 87.0 (no result: HDAC3 inhib) | GRK2 CP1 inactive | FAM quench CP1 inactive
COc1ccccc1-c1ccc(Nc2cccc(C(C)=O)c2)nn1	none | GRK2 CP1 inactive | FAM quench CP1 inactive
C[C@H](CO)N1C[C@H](C)[C@@H](CN(C)C(=O)CCC(F)(F)F)OCc2cnnn2CCCC1=O	none (no result: GRK2 aptamer HTS, HDAC3 inhib)
Cc1cccc(CN2CCN(CC(C)C)C(CCO)C2)n1 (stereo unspecified)	none
N=C1/C(=C/c2ccco2)C(=O)N=C2SC(CC(=O)N3CCCC3)=NN12	GRK2 aptamer HTS 46.0 | GRK2 CP1 inactive | FAM quench CP1 inactive
Cc1cc2nc(N3C(=O)CNC3=S)sc2cc1C	GRK2 aptamer HTS 75.0 | GRK2 CP1 inactive | FAM quench CP1 inactive
O=C(O)CC(NCc1ccco1)C(=O)OCCc1ccccc1 (stereo unspecified)	none
CC1(C)Cc2ccccc2-c2nnc(-c3ccccc3)n21	none
Cc1ccc(CNC(=O)c2cccc(OCc3c(C)noc3C)c2)cc1	none | GRK2 CP1 inactive | FAM quench CP1 inactive
Cc1ccc(C2CC(=O)Nc3cc4c(cc32)OCCO4)s1 (stereo unspecified)	none | GRK2 CP1 inactive | FAM quench CP1 inactive
COc1ccc(-c2c(NC(=O)CC(C)C)n(C)c3ccccc3c2=O)cc1OC	GRK2 aptamer HTS 87 | GRK2 CP1 inactive | FAM quench CP1 inactive
CC1Nc2nc(N(C)C)[nH]c(=O)c2NC1C (stereo unspecified)	none (not shown: Neddyl block) | GRK2 CP1 inactive | FAM quench CP1 inactive
Cn1c(SCC(=O)NC2CCS(=O)(=O)C2)nc2ccccc21 (stereo unspecified)	none
CC(C)(C)NC(=O)COC(=O)c1snc(C(=O)NC2CCCCC2)c1N	none
CCN(CC)C(=O)C1=C(C)N(CCCOC)C(=O)C(CC(=O)NCCCN(C)C)C1 (stereo unspecified)	none (no result: GRK2 aptamer HTS, HDAC3 inhib)
CC1CCc2c(sc(NC(=O)c3ccc(-c4ccccc4[N+](=O)[O-])o3)c2C#N)C1 (stereo unspecified)	GRK2 aptamer HTS 73 | GRK2 CP1 inactive | FAM quench CP1 inactive
NC(=O)SCC(=O)Nc1ccc(Cl)cc1	HDAC3 inhib inconclusive
CC(Oc1ccccc1)C(=O)NNC(=O)c1ccccn1 (stereo unspecified)	none
Cc1cc(C)cc(NC(=O)CSc2nc3nc(C)cc(C)n3n2)c1	GRK2 aptamer HTS 41 | GRK2 CP1 inactive | FAM quench CP1 inactive
O=[N+]([O-])c1cccc(-c2nc3ccccc3s/c2=N/O)c1	none
Cc1cc(=S)nc(-c2ccccn2)[nH]1	none
Cc1noc(C)c1COC(=O)c1ccc(-c2nc3ccccc3s2)s1	none
Cc1cc(C)cc(C(=O)N2CCN(c3ccccn3)CC2)c1	none | GRK2 CP1 inactive | FAM quench CP1 inactive
C=C(C)CCOC(=O)C(CC(=O)O)NCc1ccco1 (stereo unspecified)	GRK2 aptamer HTS 43 | GRK2 CP1 inactive | FAM quench CP1 inactive
CCC(CO)Nc1ccc(-c2n[nH]c(=O)c3ccccc23)cc1[N+](=O)[O-] (stereo unspecified)	GRK2 aptamer HTS 60.0 | GRK2 confirm 2 inactive | FAM quench SP inactive
O=C(Nc1nc(-c2cccs2)cs1)c1ccc(S(=O)(=O)N2CCCC2)cc1	none | GRK2 CP1 inactive | FAM quench CP1 inactive
COc1ccc2c(c1)C(=O)Cc1ccccc1O2	none

Bioassay records (PubChem)
